Test results from PubChem BioAssay (NCATS).
Records with an inconclusive call do not appear. Activity calls are given as the source filed them. Unless noted, calls come from the whole dose curve.

Columns and labels:
[1] = biological target: Lysosomal acid glucosylceramidase (Homo sapiens) (UniProt P04062); test: Glucocerebrosidase-p2 (AID 348; in the data active = potency below about 10 µM; note: potency is the fitted concentration of half-maximal effect); settings: purified GBA, blue fluorogenic substrate, 40 min
Method in brief: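 Normal human glucocerebrosidase (0.2 nM) with blue fluorogenic substrate (80 uM final) in citrate/phosphate pH 5.9 with 10mM sodium taurocholate, 0.01% tween-20; 40 min RT, NaOH/glycine stop; fluorescence Ex 365/Em 440; AC50 from a titration from 0.6 nM upwards.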

[2] = AP1 Signaling Pathway (AID 357; active = well fitted curve in either direction with a large enough effect, not every such curve was filed as active;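 note: ME-180 reporter cells stimulated with EGF at its EC50 level; % is set by controls: 0 for no effect and ±100 for the full control effect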); settings: ME-180 AP-1-bla reporter, EGF-induced, beta-lactamase ratio, 5 h; at 7.69 µM (top of the series) unless noted
Method in brief: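 Titration-series screen for positive or negative modulators of EC50 EGF-induced signaling in ME-180 cells carrying an AP-1-driven beta-lactamase reporter. After 5 hours at 37 degrees Celsius, CCF4 460nm/530nm emission ratio gave %Activity; AC50 values derived.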

[3] = biological target: Cytochrome P450 1A2 (Homo sapiens) (UniProt P05177); test: p450-cyp1a2 (AID 410); settings: recombinant CYP1A2, luciferin-ME demethylation, luminescence; series mostly up to 57 µM; note: potency is the fitted concentration of half-maximal effect;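 for activity change, negative = inhibition: -100% = full effect of reference inhibitor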
Method in brief: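 20nM CYP1A2, 100uM Luciferin-ME (=Km), 100mM KPO4; cpd 10 min RT; +NADPH regen, 60 min RT; stop/detect 20 min; luminescence. Normalized to furafylline 57 uM = full inhibition.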

[4] = Stat Signaling Pathway (AID 446; active = well fitted curve in either direction with a large enough effect, not every such curve was filed as active;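 note: ME-180 cervical cancer cells given 40 pM IL-6 alongside compound; SIE-controlled beta-lactamase reporter measured as 460/530 nm FRET emission ratio; % is set by controls: 0 for no effect and ±100 for the full control effect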); settings: ME-180 (cervical carcinoma) SIE beta-lactamase reporter, IL-6 stimulated, 5 h; at 7.69 µM (top of the series) unless noted
Method in brief: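 FRET read-out (405 nm excitation, 460/530 nm emission) of a beta-lactamase reporter under a STAT-inducible element in ME-180 cervical carcinoma cells. Cells with compound receive 40 pM IL-6 for 5 h. Values are normalised to AC90 stimulation and AC90 JAK-inhibitor controls.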

[5] = biological target: Glucocorticoid receptor (Homo sapiens) (UniProt P04150); test: GR-EFC Redistribution (AID 451); settings: CHO-K1 GR-EFC translocation, beta-gal luminescence, 2 h; note: potency is the fitted concentration of half-maximal effect
Method in brief: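 CHO-K1 cells expressing nuclear EA and GR-ED fragments of b-gal; compounds titrated up to 46 uM final, 2 h at 37 C. GR nuclear translocation read as complemented b-gal luminescence after 1 h RT detection.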

[6] = biological target: Mitogen-activated protein kinase 10 (Mus musculus) (UniProt Q61831); test: JNK3 AlphaScreen Assay (AID 530; active = well fitted curve in either direction with a large enough effect, not every such curve was filed as active;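 note: kinase came from lysate of stimulated human HepG2 cells; signal reports phosphorylation of biotinylated GST-cJun 1-79 at Ser73 with 10 µM ATP; % is set by controls: 0 for no effect and ±100 for the full control effect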); settings: JNK3 lysate, c-Jun phosphorylation; series mostly up to 57.1 µM
Method in brief: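 HepG2 lysate (IL-1b/TNFa pre-activated) + biotin-GST-cJun 1-79 + anti-pSer73 cJun; cpd titration, 15 min RT; ATP 10 uM start; Tris pH 7.6, MgCl2, DTT, vanadate; beads in EDTA buffer; AlphaScreen.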

[7] = biological target: 3',5'-cyclic-AMP phosphodiesterase 4B (Homo sapiens) (UniProt Q07343); test: qHTS Assay for Inhibitors of PDE-IV (AID 607; active = well fitted activation curve with a large enough effect in the main read-out, with a control signal flat, not every such curve was filed as active; note: % of control where 0% means no effect); settings: HEK293 ACTOne CNG channel cells, membrane potential fluorescence; series mostly up to 22.9 µM
Method in brief: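 Cell-based read-out of cAMP via a modified cyclic nucleotide-gated channel and membrane potential dye (535/590 nm) in HEK293 cells expressing PDE4 endogenously. Compounds tested up to 22.9 uM final; 100 uM RO 20-1724 reference.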

[8] = qHTS Assay for Lipid Storage Modulators (AID 1519); settings: Drosophila S3 cells, BODIPY lipid droplet/cell ratio, laser cytometry, cells loaded with oleic acid; for activity change, negative = inhibition: at 57.5 µM (top of the series)
Method in brief: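 Cells seeded at 5,000 per well were treated with compounds over a concentration series and loaded with oleic acid (400 uM, as added). Lipid droplet fluorescence (488 nm excitation, 500-530 nm channel) was read by laser-scanning cytometry and normalized to 20 uM Triacsin C.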

[9] = Primary qHTS for small molecule stabilizers of the endoplasmic reticulum resident proteome: Secreted ER Calcium Modulated Protein (SERCaMP) assay (AID 1508630; active = well fitted curve in the direction sought with a large enough effect; an effect the other way counts as inactive or inconclusive; note: % is set by controls: 0 for no effect and ±100 for the full control effect); settings: SH-SY5Y GLuc-SERCaMP (Gaussia luciferase released on ER calcium loss) secretion, thapsigargin, luminescence; series mostly up to 38.4 µM
Method in brief: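 The SH-SY5Y reporter protocol was run at 3 concentrations up to 38.3 uM (primary) or 11 concentrations (follow-up): 16 h compound, 100 nM thapsigargin for 4 h, then extracellular luciferase luminescence.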

[10] = biological target: Cytochrome P450 2C9 (Homo sapiens) (UniProt P11712); test: qHTS Assay for Inhibitors and Substrates of Cytochrome P450 2C9 (AID 883; active = well fitted curve in the direction sought with a large enough effect; an effect the other way counts as inactive or inconclusive; note: % is set by controls: 0 for no effect and ±100 for the full control effect; nearly all actives have a fitted effect of over 60% in size); settings: recombinant CYP2C9, luciferin-H luminescence, 60 min; series mostly up to 57.1 µM
Method in brief: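 10nM CYP2C9 + 100uM Luciferin-H (=KM), 25mM KPO4; cpd 10 min 37C; NADPH regen, 60 min 37C; stop/detect with P450 Glo-Buffer 20 min; luminescence. Norm. to 57uM sulphaphenazole as full inhibition.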

[11] = biological target: Cytochrome P450 3A4 (Homo sapiens) (UniProt P08684); test: qHTS Assay for Activators of Cytochrome P450 3A4 (AID 885; active = well fitted curve in the direction sought with a large enough effect; an effect the other way counts as inactive or inconclusive; note: nearly all actives have a fitted effect of over 65% in size); settings: recombinant CYP3A4, Luciferin-PPXE luminescence, 60 min; series mostly up to 57.1 µM
Method in brief: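 Luminescent readout of luciferin formed from 25 uM Luciferin-PPXE (KM level) by 20 nM CYP3A4 in 200 mM KPO4, with 60 min NADPH-driven reaction at room temperature after 10 min compound exposure. Ketoconazole (57 uM) defined 100% inhibition.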

[12] = biological target: Glucocorticoid receptor (Homo sapiens) (UniProt P04150); test: GR-GFP Redistribution (AID 450;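 active = compounds whose dose series gives a full or clear partial fitted curve of increased nuclear translocation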; note: potency is the fitted concentration of half-maximal effect); settings: U2OS GR-GFP nuclear translocation, laser cytometry, 2 h
[13] = biological target: Ubiquitin carboxyl-terminal hydrolase 1 (Homo sapiens) (UniProt O94782); test: Inhibitors of USP1/UAF1: Pilot qHTS (AID 504865; active = well fitted curve in the direction sought with a large enough effect; an effect the other way counts as inactive or inconclusive;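 note: rhodamine fluorescence freed from ubiquitin-rhodamine substrate followed over time; top concentration of the series differs between compounds; % is set by controls: 0 for no effect and ±100 for the full control effect; nearly all actives have a fitted effect of over 35% in size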); settings: purified USP1/UAF1, Ub-rhodamine cleavage fluorescence; series mostly up to 54.9 µM
Method in brief: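 Deubiquitinase activity followed as kinetic rhodamine fluorescence release from 150 nM Ub-Rho. 1 nM USP1/UAF1 with compound, after 15 min room-temperature preincubation, in HEPES pH 7.8 buffer containing TCEP, EDTA, BSA and Tween-20.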

[14] = biological target: Cytochrome P450 2D6 (Homo sapiens) (UniProt P10635); test: qHTS Assay for Inhibitors and Substrates of Cytochrome P450 2D6 (AID 891; active = well fitted curve in the direction sought with a large enough effect; an effect the other way counts as inactive or inconclusive; note: potency is the fitted concentration of half-maximal effect; nearly all actives have a fitted effect of over 60% in size); settings: recombinant CYP2D6, luciferin-ME EGE luminescence; series mostly up to 57.1 µM
Method in brief: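 Luminescent read-out of luciferin formed by 5 nM human CYP2D6 demethylating 30 uM Luciferin-ME EGE (Km level) over 60 min at room temperature after NADPH regeneration addition. Data normalized to full inhibition by 1.43 uM quinidine.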

[15] = Confirmation and Secondary Assay for Modulators of Hemoglobin Beta Chain Splicing at IVS2 654 locus (AID 910; active = well fitted curve in the direction sought with a large enough effect; an effect the other way counts as inactive or inconclusive;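 note: HeLa cells stably carrying EGFP split by mutant beta-globin IVS2-654 intron; % of control where 0% means no effect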); settings: HeLa EGFP-654 splicing reporter, GFP fluorescence, 48 h; series mostly up to 38.3 µM
Method in brief: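 HeLa cells stably expressing EGFP interrupted by β-globin IVS2-654 intron, seeded overnight in Opti-MEM/2% FCS, then treated 2 days at 37 °C. Restored splicing read as total peak GFP intensity per well by laser scanning cytometry (488 nm excitation, 500–520 nm emission); 500 nM antisense PNA as control.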

[16] = measured here: cell count channel max response
[17] = measured here: lipid channel max response

Sequence of 3',5'-cyclic-AMP phosphodiesterase 4B (Homo sapiens) (Q07343 whole entry, looked up): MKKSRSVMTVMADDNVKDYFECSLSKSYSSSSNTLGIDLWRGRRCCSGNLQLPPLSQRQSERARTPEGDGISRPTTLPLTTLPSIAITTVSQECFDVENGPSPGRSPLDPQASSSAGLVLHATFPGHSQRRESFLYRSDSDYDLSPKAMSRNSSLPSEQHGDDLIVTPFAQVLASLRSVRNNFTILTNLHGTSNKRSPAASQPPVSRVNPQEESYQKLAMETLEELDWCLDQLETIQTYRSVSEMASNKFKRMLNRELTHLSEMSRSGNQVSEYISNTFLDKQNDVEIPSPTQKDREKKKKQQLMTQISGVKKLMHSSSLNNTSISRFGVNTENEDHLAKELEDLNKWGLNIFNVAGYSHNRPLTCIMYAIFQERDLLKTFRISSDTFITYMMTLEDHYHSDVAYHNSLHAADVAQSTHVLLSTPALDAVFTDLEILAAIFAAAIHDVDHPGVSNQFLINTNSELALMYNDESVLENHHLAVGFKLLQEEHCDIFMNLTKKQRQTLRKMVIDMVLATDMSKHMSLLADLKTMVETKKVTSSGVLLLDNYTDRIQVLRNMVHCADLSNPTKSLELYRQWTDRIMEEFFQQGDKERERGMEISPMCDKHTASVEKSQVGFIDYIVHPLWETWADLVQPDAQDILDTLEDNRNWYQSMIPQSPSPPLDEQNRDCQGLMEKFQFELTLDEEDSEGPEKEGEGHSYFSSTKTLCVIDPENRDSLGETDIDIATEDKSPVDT
Sequence of Cytochrome P450 1A2 (Homo sapiens) (P05177 whole entry, looked up): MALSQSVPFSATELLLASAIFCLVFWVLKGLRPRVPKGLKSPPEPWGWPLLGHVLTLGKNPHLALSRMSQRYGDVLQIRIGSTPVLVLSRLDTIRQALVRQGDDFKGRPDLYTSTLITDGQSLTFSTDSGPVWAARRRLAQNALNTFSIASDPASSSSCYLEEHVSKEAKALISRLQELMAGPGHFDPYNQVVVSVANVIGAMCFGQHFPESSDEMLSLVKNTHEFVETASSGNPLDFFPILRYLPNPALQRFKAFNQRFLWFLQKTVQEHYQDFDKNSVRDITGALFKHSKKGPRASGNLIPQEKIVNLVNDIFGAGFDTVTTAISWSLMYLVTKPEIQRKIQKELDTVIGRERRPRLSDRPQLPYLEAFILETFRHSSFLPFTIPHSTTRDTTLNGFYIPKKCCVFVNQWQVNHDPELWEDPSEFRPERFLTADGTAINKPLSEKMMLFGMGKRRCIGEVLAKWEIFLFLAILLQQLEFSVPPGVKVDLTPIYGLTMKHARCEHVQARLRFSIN
Sequence of Cytochrome P450 3A4 (Homo sapiens) (P08684 whole entry, looked up): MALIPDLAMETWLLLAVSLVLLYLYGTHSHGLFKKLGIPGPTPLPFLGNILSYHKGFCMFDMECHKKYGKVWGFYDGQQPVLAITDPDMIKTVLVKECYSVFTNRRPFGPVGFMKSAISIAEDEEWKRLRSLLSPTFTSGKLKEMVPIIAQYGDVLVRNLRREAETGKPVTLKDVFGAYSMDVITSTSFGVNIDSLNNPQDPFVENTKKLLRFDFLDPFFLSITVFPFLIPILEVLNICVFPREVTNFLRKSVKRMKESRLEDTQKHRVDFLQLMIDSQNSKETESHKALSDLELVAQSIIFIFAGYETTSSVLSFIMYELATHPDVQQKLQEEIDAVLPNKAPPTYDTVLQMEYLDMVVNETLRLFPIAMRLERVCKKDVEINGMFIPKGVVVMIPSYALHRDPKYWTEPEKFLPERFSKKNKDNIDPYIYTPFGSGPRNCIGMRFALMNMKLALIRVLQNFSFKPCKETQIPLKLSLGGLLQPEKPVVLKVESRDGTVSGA
Sequence of Lysosomal acid glucosylceramidase (Homo sapiens) (P04062 whole entry, looked up): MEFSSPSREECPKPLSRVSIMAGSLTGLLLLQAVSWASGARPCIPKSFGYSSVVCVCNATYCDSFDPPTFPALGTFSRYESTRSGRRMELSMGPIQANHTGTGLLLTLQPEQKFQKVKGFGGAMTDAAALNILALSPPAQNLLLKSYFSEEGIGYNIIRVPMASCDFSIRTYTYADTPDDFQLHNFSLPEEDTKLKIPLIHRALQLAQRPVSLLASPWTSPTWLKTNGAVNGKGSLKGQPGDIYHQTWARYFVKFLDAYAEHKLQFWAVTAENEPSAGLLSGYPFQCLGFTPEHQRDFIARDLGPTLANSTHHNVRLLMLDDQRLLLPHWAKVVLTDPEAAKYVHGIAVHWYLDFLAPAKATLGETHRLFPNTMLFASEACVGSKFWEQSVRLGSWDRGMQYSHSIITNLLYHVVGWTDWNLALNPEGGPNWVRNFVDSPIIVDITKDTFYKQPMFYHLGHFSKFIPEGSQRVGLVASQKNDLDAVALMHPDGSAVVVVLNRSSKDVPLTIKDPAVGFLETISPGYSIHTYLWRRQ
Sequence of Glucocorticoid receptor (Homo sapiens) (P04150 whole entry, looked up, the tested form may be a part): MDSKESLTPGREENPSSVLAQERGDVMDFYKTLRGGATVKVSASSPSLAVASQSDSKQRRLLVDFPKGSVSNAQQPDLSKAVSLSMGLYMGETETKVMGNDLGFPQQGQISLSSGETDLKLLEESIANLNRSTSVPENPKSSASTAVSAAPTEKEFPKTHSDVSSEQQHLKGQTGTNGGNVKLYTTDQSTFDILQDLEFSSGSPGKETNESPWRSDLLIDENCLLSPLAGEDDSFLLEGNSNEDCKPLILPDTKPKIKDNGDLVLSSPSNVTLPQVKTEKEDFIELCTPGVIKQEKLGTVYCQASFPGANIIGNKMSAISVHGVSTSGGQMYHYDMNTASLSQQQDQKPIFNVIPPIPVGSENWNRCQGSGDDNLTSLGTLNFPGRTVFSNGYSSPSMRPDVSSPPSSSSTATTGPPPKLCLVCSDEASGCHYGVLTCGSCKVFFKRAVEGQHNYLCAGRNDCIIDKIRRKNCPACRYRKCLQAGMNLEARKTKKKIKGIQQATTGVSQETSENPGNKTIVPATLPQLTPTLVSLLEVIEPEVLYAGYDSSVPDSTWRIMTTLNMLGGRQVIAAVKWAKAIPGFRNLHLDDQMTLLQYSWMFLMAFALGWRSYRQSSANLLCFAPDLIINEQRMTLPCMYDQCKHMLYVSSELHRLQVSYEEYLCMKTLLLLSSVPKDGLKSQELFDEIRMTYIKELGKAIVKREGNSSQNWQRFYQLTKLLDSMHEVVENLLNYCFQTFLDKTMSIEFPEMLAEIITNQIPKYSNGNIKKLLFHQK
Sequence of Ubiquitin carboxyl-terminal hydrolase 1 (Homo sapiens) (O94782 whole entry, looked up): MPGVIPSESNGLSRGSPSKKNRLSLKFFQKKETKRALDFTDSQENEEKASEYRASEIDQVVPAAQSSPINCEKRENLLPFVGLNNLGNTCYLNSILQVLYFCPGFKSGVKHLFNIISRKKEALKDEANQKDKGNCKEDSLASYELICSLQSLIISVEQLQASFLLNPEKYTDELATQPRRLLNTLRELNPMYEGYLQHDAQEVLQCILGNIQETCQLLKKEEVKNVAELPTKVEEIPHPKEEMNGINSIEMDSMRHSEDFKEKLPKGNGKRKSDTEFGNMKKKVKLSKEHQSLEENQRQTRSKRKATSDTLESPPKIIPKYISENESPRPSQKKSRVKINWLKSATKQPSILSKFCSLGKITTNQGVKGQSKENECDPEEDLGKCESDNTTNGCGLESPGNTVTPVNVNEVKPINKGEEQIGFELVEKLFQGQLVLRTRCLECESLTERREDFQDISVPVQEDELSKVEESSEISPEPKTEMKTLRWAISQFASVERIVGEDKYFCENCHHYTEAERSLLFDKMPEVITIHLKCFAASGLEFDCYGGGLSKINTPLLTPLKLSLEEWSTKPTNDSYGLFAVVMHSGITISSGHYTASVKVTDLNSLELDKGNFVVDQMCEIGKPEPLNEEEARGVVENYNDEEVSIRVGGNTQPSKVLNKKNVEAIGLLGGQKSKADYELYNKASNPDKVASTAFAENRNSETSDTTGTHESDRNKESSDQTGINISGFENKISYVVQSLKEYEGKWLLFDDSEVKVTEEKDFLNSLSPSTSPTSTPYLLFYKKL
Sequence of Cytochrome P450 2D6 (Homo sapiens) (P10635 whole entry, looked up): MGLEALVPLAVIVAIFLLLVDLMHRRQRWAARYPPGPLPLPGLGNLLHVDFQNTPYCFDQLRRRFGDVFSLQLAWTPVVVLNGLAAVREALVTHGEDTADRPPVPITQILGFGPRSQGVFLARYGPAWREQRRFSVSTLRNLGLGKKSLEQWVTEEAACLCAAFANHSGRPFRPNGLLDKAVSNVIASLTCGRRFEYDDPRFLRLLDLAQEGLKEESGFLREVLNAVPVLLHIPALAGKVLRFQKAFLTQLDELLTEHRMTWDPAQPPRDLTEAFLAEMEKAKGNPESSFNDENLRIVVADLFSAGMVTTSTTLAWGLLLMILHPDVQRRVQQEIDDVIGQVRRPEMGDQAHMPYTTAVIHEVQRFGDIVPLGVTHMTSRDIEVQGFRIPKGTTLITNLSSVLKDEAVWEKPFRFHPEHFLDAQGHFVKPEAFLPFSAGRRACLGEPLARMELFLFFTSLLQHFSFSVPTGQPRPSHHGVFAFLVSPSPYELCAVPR
Sequence of Cytochrome P450 2C9 (Homo sapiens) (P11712 whole entry, looked up): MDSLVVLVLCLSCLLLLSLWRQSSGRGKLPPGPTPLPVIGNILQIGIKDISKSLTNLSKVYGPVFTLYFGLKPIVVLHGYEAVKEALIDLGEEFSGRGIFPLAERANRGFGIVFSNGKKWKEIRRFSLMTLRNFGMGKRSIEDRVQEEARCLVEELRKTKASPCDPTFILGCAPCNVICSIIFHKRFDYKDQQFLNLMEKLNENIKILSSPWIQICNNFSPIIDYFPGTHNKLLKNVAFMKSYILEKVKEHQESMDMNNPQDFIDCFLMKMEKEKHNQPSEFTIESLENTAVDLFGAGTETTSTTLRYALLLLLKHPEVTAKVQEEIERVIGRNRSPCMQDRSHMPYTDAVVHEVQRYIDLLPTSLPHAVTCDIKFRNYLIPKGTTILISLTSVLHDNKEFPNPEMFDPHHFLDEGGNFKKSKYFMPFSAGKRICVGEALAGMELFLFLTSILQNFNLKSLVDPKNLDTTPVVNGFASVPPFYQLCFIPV

O=S(=O)(c1ccccc1)N1CCC2(CCN(Cc3nccs3)CC2)CC1
7.01%: max response [8, 17]
4.88%: max response [8, 16]
inactive: Potency [1] > 11.4 µM | activity change, negative = inhibition [2] 19.1% | Potency [3] | activity, negative = inhibition [4] -4.54% | Potency [5] > 46 µM | Potency [6] | Potency [7] | activity change, negative = inhibition [8] 0.281% | outcome [9]

COC(=O)N1CCC2(CC1)CN(c1ccncc1)C2
inactive: Potency [1] > 11.4 µM | activity change, negative = inhibition [2] 1.61% | Potency [3] | activity, negative = inhibition [4] -7.68% | Potency [5] > 46 µM | Potency [6] | Potency [7] | activity change, negative = inhibition [8] 3.84% | outcome [9]
12.9%: max response [8, 17]
7.79%: max response [8, 16]

O=C(Nc1cccc(F)c1)N1CC2(CCN(C(=O)c3cc(C(F)(F)F)cc(C(F)(F)F)c3)CC2)C1
inactive: Potency [1] > 11.4 µM | activity change, negative = inhibition [2] -25.3% | Potency [3] | activity, negative = inhibition [4] -22% | Potency [5] > 46 µM | Potency [6] | Potency [7] | Potency [10] | Potency [11] | activity change, negative = inhibition [8] 7.3% | outcome [9]
27.5%: max response [8, 17]
16.9%: max response [8, 16]

Cn1cccc1C(=O)N1CCC2(CCCN(Cc3ccccc3)C2)CC1
inactive: Potency [1] > 11.4 µM | activity change, negative = inhibition [2] -4.68% | Potency [3] | activity, negative = inhibition [4] -3.12% | Potency [5] > 46 µM | Potency [6] | Potency [7] | activity change, negative = inhibition [8] 3.59% | outcome [9]
8.85%: max response [8, 17]
2.52%: max response [8, 16]

CN(C)Cc1ccccc1-c1cncnc1NCc1cccs1
16.5%: max response [8, 16]
inactive: Potency [1] > 11.4 µM | activity change, negative = inhibition [2] 8.74% | activity, negative = inhibition [4] -5.04% | Potency [12] > 46 µM | Potency [5] > 46 µM | Potency [6] | Potency [7] | Potency [11] | activity change, negative = inhibition [8] 5.02% | Potency [13] | outcome [9]
active: Potency [3] 25.1 µM
25.4%: max response [8, 17]

CC(C)CN1CCC2(CC1)CCN(S(=O)(=O)c1ccccc1)CC2
3.86%: max response [8, 17]
inactive: Potency [1] > 11.4 µM | activity change, negative = inhibition [2] -4.17% | Potency [3] | activity, negative = inhibition [4] -1.58% | Potency [5] > 46 µM | Potency [6] | Potency [7] | activity change, negative = inhibition [8] 2.93% | outcome [9]
-0.0585%: max response [8, 16]

CN(C)Cc1ccccc1-c1cc(-n2ccnc2)ncn1
active: Potency [3] 5.01 µM | Potency [14] 2.51 µM
4.13%: max response [8, 16]
inactive: Potency [1] > 11.4 µM | activity change, negative = inhibition [2] -2.52% | activity, negative = inhibition [4] 1.39% | Potency [12] > 46 µM | Potency [5] > 46 µM | Potency [6] | Potency [7] | Potency [11] | Potency [15] | activity change, negative = inhibition [8] 11.3% | Potency [13] | outcome [9]
14.2%: max response [8, 17]
